Consider 19 compounds from PubChem BioAssay (NCATS).

Test [1] addresses Calcium and integrin-binding protein 1 (Homo sapiens) (UniProt Q99828). Briefly: Primary qHTS for Identification of Calcium Integrin Binding Protein 1 (CIB1) Competitor (AID 1508620).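 Also: GST tagged CIB1 binding a fluorescein labelled alphaIIb integrin peptide tracer; top concentration of the series differs between compounds.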 The method, boiled down:
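Fluorescence polarization competition: CIB1-GST (1 uM final) preincubated with compound 15 min at room temperature, then FITC-labeled alphaIIb peptide (100 nM final) added for another 15 min. Polarization read at Ex 480/Em 540.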
A general note: In qHTS, concentration-response curves come from the screen itself.

The nature of test [2]: Primary qHTS for inhibitors of nuclear receptor binding SET domain protein 2 (NSD2) in an isogenic RCH-ACV NSD2 p.E1099K mutant (9B) (AID 1645876). Also: nearly all actives have a fitted effect of over 70% in size. Also: potency is read from the fitted curve at half-maximal effect.

Inconclusive results are not listed. Active and inactive are the calls of the source. Calls follow the shape of the dose curve; as a rule, active = well fitted inhibition curve with a large enough effect; inconclusive = small, poorly fitted or top-dose-only effect; inactive = flat fitted curve, though single readings scatter.
% is scaled to controls: 0 for no effect and ±100 for the full control effect.

Sequence of Calcium and integrin-binding protein 1 (Homo sapiens) (Q99828 whole entry, looked up): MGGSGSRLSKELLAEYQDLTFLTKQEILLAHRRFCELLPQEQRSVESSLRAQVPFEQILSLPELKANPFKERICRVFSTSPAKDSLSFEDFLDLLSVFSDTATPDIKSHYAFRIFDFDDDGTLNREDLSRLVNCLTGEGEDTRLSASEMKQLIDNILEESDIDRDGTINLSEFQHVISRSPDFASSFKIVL

With `Nc1nc2c(ncn2[C@@H]2O[C@H](CO)[C@@H](O)[C@H]2O)c(=O)[nH]1`, the Potency result in test [1] and in test [2] was “inactive” in each case.

As to `CC(C)=CCC/C(C)=C/CC/C(C)=C/COC1OC(COC2OCC(OC3OCC(O)C(O)C3O)C(O)C2O)C(O)C(OC2OC(C)C(OC3OC(C)C(OC4OCC(OC5OC(C)C(O)C(O)C5O)C(O)C4O)C(O)C3O)C(O)C2O)C1O` (stereo not drawn), the activity change, negative = inhibition in test [1] was 4.51% [at 12.4 µM] (inactive). Further, the outcome in test [2] is “inactive [at 9.23 µM]”.

Turning to `CC(C)(C)OC(=O)N1CCC(OCc2nc(-c3ccncc3)no2)CC1`, the Potency entry in test [1] and in test [2] was “inactive” each time.

Consider `CC(C)[C@@H]1C(=O)N(S(C)(=O)=O)[C@@H]2CCN(C(=O)/C=C/CN3CCCCC3)[C@H]21`, for which the Potency entry in test [1] and in test [2] was “inactive” throughout.

In the case of `Nc1nc2c(c(=O)[nH]1)C[C@@H](CCc1ccc(C(=O)N[C@@H](CCC(=O)O)C(=O)O)cc1)CN2`, in test [1], the Potency result was “inactive”. Besides, in test [2], the Potency was 11.5 nM (active).

On to `CC(=O)OC1C(c2ccccc2)CCC(c2ccccc2)C1OC(C)=O` (stereo not drawn), for which the Potency entry in test [1] and in test [2] was “inactive” each time.

Turning to `O=C1NC(Cc2c[nH]c3ccccc23)C(=O)NC1Cc1c[nH]c2ccccc12` (stereo not drawn), the Potency entry in test [1] and in test [2] was “inactive” each time.

On to `CC(=O)O[C@H]1CC(C)(C)CC2[C@@]13[C@H](O)C[C@]1(C)[C@@]2(CCC2[C@@]4(C)CC[C@H](O[C@@H]5OC[C@H](O[C@@H]6O[C@H](CO)[C@@H](O)[C@H](O)[C@H]6O[C@@H]6OC[C@@H](O)[C@H](O)[C@H]6O)[C@H](O)[C@H]5O[C@@H]5O[C@H](CO)[C@@H](O)[C@H](O)[C@H]5O)C(C)(C)C4CC[C@]21C)O[C@@H]3O` (stereo partly drawn), for which, in test [1], the Potency entry was “inactive”. Further, the Potency in test [2] is 346 nM (active).

`Cn1c(=O)cc(N2CCCC(N)C2)n(Cc2cc(F)ccc2C#N)c1=O` (stereo not drawn): the Potency result in test [1] and in test [2] was “inactive” in each case.

Turning to `CC1C=CC2CCCCC2C1CCC1CC(O)CC(=O)O1` (stereo not drawn), the Potency result in test [1] and in test [2] was “inactive” each time.

On to `CC1=C(CCC(C)O[C@@H]2O[C@H](CO)[C@@H](O)[C@H](O)[C@H]2O)C(C)(C)CCC1=O` (stereo partly drawn), for which the Potency entry in test [1] and in test [2] was “inactive” throughout.

For `CO/N=C(/C(=O)N[C@@H]1C(=O)N2C(C(=O)O)=C(Cn3ccc(=N)n3CCO)CS[C@H]12)c1csc(N)n1`, the Potency result in test [1] and in test [2] was “inactive” throughout.

With `O=C(N/N=C/c1ccc(O)c(O)c1)c1cc2ccccc2cc1O`, the Potency entry in test [1] was “inactive”. Moreover, in test [2], the Potency is 6820 nM (active).

Regarding `CC1=CC(=O)CC(C)(C)C1CCC(C)O[C@@H]1O[C@H](CO[C@@H]2OC[C@@H](O)[C@H](O)[C@H]2O)[C@@H](O)[C@H](O)[C@H]1O` (stereo partly drawn), the Potency result in test [1] and in test [2] was “inactive” throughout.

In the case of `CC(=O)OC[C@]12[C@H](OC(C)=O)C(=O)[C@@H]3[C@@H](OC(C)=O)[C@@]14O[C@@]3(C)COC(=O)c1cccnc1[C@@H](C)[C@H](C)C(=O)O[C@@H]([C@H](O)[C@@H]2OC(C)=O)[C@]4(C)O`, the Potency entry in test [1] and in test [2] was “inactive” each time.

As for `CC(=O)O[C@@H]1[C@@H](OC(=O)/C=C/c2ccccc2)[C@@H](OC(C)=O)[C@H](O[C@H]2[C@@H]3C=CO[C@@H](O[C@@H]4O[C@H](CO)[C@@H](O)[C@H](O)[C@H]4O)[C@@H]3[C@@]3(CO)O[C@@H]23)O[C@H]1C`, the Potency entry in test [1] and in test [2] was “inactive” each time.

Consider `C=C(C)C1CCC(C)C12CC(O)C1(C)OC1C2OC(=O)C(N)CCC(=O)O` (stereo not drawn), for which the Potency result in test [1] and in test [2] was “inactive” in each case.

Take `COC(=O)c1cc(OC)cc(OC)c1C(=O)c1c(OC)cc2c(c1O)C1CCCC(C)(O2)O1` (stereo not drawn): the Potency result in test [1] and in test [2] was “inactive” in each case.

As for `O=C(Nc1ccn[nH]1)c1c(F)cccc1F`, the Potency entry in test [1] and in test [2] was “inactive” each time.
